An excerpt weighted towards active compounds, which were near 21% of everything screened.
Shiga toxin inh: Shiga toxin inhibition | Vero cells, Shiga toxin protein synthesis inhibition reporter | inhibition, % at 38.7 µM | 9.2% of 290,000 active | AID 2315; in the data active = inhibition mostly above about 28%, no sharp cut-off; inactive = mostly below about 43%
Cycloheximide cs: counter-screen for Shiga toxin inhibitors: cycloheximide protein synthesis inhibition; 12% of 300,000 active; cell reporter, cycloheximide protein synthesis inhibition counterscreen; max response, %; in the data active = max response mostly above about 13%, no sharp cut-off; inactive = mostly below about 14%; note: read at 38.3 µM for the half of the compounds with a filed dose
NS1 inh: influenza NS1 inhibition | Potency, µM (titrated, usually from 46.1 µM) | 0.4% of 270,000 active | AID 2326; calls by dose curve; note: actives are rising curves; nearly all actives have a fitted effect of over 50% in size
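A cell-based growth assay was used: compounds that relieve NS1-induced slow growth of budding yeast raise OD600. Assay medium was yeast nitrogen base with ammonium sulphate and -URA supplement, pH 6.0, with 2% galactose.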
Pf growth 96h: inhibits malaria parasite growth, 96 h; 6.9% of 320,000 active; Potency, µM (series often up to 28.7 µM), usual class: inhibitors; P. falciparum luciferase reporter growth, 96 h
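Plates of compound plus infected erythrocytes (2% hematocrit, 0.05% parasitemia final) incubate 96 hours, 37 C, 5% CO2. Detection reagent added; reduced luminescence from the parasites' luciferase reporter flags inhibition.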
Sm TGR inh: blocks Schistosoma mansoni thioredoxin glutathione reductase. purified TGR, DTNB reduction, TNB absorbance 405 nm. Potency, µM (highest dose often 114 µM), hits mostly inhibitors. 3% of 360,000 active. AID 485364; note: nearly all actives have a fitted effect of over 60% in size
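Kinetic colorimetric format: TGR-catalysed, NADPH-driven DTNB reduction monitored via TNB absorbance. Enzyme dispensed at 20 nM; compound exposure 15 min at room temperature before reaction start.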
Pf growth 48h: P. falciparum growth inhibition at 48 hours (one generation). AID 504832. P. falciparum luciferase growth in erythrocytes, 48 h. 5.9% of 310,000 active. Potency, µM (doses to about 28.7 µM), actives largely listed as inhibitors
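First compound was added to culture medium, then infected red cells at 0.1% parasitemia and 2% hematocrit (final). After incubation at 37 C under 5% CO2, luciferase detection reagent was dispensed and light output recorded.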
Large screens that a line does not name were inactive. Unless noted, calls come from the whole dose curve; as a rule, active = well fitted curve in the direction sought with a large enough effect; inconclusive = small, poorly fitted or top-dose-only effect, or another doubt; inactive = no such curve, though single readings can be large; an effect the other way counts as inactive or inconclusive.

O=C(Nc1cccc(Cl)c1)Nc1nnc(CSCCOc2ccc(Cl)cc2)s1	Pf growth 96h inconclusive, Pf growth 48h 12µM
Cc1cc(=O)n2[nH]c(-c3ccsc3-n3c(C)ccc3C)cc2n1	Pf growth 96h 6.6µM, Sm TGR inh 20µM
O=[N+]([O-])c1ccc(NC(=S)NCc2ccncc2)cc1	Pf growth 96h inconclusive (no result: NS1 inh)
CC(C)Oc1ccc(S(=O)(=O)N2CCOCC2)cc1NC(=O)c1cc([N+](=O)[O-])ccc1N1CCOCC1	Pf growth 96h 11.7µM, Pf growth 48h 13.1µM (no result: Shiga toxin inh, Cycloheximide cs, NS1 inh)
CCOC(=O)Nc1ccc2c(c1)N(C(=O)N1CCN(C)CC1)c1ccccc1CC2	Pf growth 48h 11.7µM
COc1ccc(CCNC(=O)C(C)n2c(=O)cc(C(F)(F)F)c3c(C)nn(C)c32)cc1OC (centres undefined)	none (no result: Shiga toxin inh, Cycloheximide cs, NS1 inh, Pf growth 96h, Pf growth 48h)
Nc1nc(SCC(=O)N2N=C3/C(=C/c4ccco4)CCCC3C2c2ccco2)n[nH]1 (centres undefined)	Sm TGR inh inconclusive, Pf growth 48h inconclusive (no result: Pf growth 96h)
Cn1c(C(C#N)/C(=N\S(=O)(=O)c2cccs2)c2ccccc2)nc2ccccc21 (centres undefined)	none
CC(C)OC(=O)c1cc2ccccc2[nH]1	Shiga toxin inh 53.9, Cycloheximide cs 23.3, Pf growth 96h inconclusive
COC(=O)C1CN(C(=O)COc2ccc(Cl)cc2C)c2ccccc2O1 (centres undefined)	Pf growth 96h inconclusive, Pf growth 48h 14.7µM
COc1cc2ccccc2cc1C(=O)Nc1ccc2oc(=O)ccc2c1	none
CC1(C)Cc2c(sc3nc(-c4cc5ccccc5o4)n(N)c(=O)c23)CO1	Cycloheximide cs 19, Pf growth 96h inconclusive
CCCNC(=O)Cn1nc(-c2ccc(F)cc2)c2cnc3ccc(F)cc3c21	none (no result: Shiga toxin inh, Cycloheximide cs, NS1 inh, Pf growth 96h, Pf growth 48h)
OCCC1CN(Cc2cn[nH]c2C2CCCCC2)CCN1C1CCCCC1 (centres undefined)	none
Cc1ccc(OCc2cc(C(=O)N3CCN(C4CCCCC4)CC3)no2)cc1C	Shiga toxin inh 65, Cycloheximide cs 52, Pf growth 48h inconclusive
Cc1ccc(CNC(=O)C2CCN(C(=O)c3cnn(-c4ccccc4)c3-n3cccc3)CC2)cc1	none (no result: Shiga toxin inh, Cycloheximide cs, NS1 inh, Pf growth 96h, Pf growth 48h)
CC(=O)N1C(O)CC(C)N1c1ccccc1 (centres undefined)	Pf growth 96h inconclusive
Cc1ccc(N2C(=O)c3ccccc3C2Nc2ccc(S(=O)(=O)N3CCCCC3)cc2)nc1 (centres undefined)	none (no result: Pf growth 48h)
CCNc1ccc(Br)cc(C(=O)/C=C/c2ccc(Cl)cc2)c1=O	Pf growth 96h inconclusive, Sm TGR inh 10µM
O=C(CCl)Nc1ccccc1C(=O)NCc1ccccc1	Pf growth 96h inconclusive, Sm TGR inh inconclusive, Pf growth 48h inconclusive
Cc1ccccc1S(=O)(=O)Nc1nc2ccccc2nc1Cl	none (no result: NS1 inh)
CC1(C)Cc2c(c(N3CCOCC3)nc3snc(NC(=O)c4ccccc4)c23)CO1	Pf growth 96h 8.3µM (no result: Pf growth 48h)
Cc1c(C(=O)N2CCC(Cc3ccccc3)CC2)cccc1[N+](=O)[O-]	none
Cc1ccc(NC2CCCCC2NS(=O)(=O)c2ccccc2)c(C)c1 (centres undefined)	Pf growth 96h inconclusive, Pf growth 48h inconclusive
CC/C(=N\NC(=O)Nc1ccccc1)c1c(O)n(Cc2ccccc2)c(=O)[nH]c1=O	Shiga toxin inh 105, Cycloheximide cs 35
O=c1cc(CO)occ1OCc1cccc(C(F)(F)F)c1	none
Cc1cc(C)cc(OCC(=O)NCC2CCCO2)c1 (centres undefined)	Shiga toxin inh 100, Cycloheximide cs 24
CC1CCC(NC(=O)c2cc(S(=O)(=O)N(C)C)ccc2N2CCCC2)CC1 (centres undefined)	Pf growth 96h inconclusive, Pf growth 48h inconclusive (no result: Shiga toxin inh, Cycloheximide cs, NS1 inh)
O=C(NCc1ccco1)c1ccc2c(c1)OCCO2	Shiga toxin inh 26, Cycloheximide cs 24
COc1ccc(CNCC(O)(c2ccccc2)c2ccc(F)cc2)cc1OC (centres undefined)	Pf growth 96h 8.28µM, Pf growth 48h 7.38µM
C/C(=C\c1ccccc1)C(=O)NCc1ccco1	Shiga toxin inh 66, Cycloheximide cs 36, Pf growth 96h inconclusive (no result: NS1 inh)
CCC(=O)Nc1cccc(C2=NOC3(C2)C[C@H](C(N)=O)N(C(=O)c2ccc(Cl)cc2)C3)c1 (some centres undefined)	Pf growth 48h inconclusive
CCc1ccc2nc(Nc3nc(COC)cc(=O)[nH]3)nc(C)c2c1	Pf growth 48h inconclusive
CCCCN1C2=NCCCN2c2cc(C)c(C)cc21	Pf growth 96h 13.1µM, Pf growth 48h 13.1µM
O=C(NCCCc1ccccc1)c1ccc(Br)o1	Cycloheximide cs 31 (no result: Pf growth 96h)
CNc1c(NC(=O)COc2ccc(Cl)cc2)c(=O)oc2ccccc12	Pf growth 96h inconclusive, Pf growth 48h 10µM
COC(=O)c1ccn(CSc2cc(Cl)ccc2Cl)n1	none (no result: Shiga toxin inh, Cycloheximide cs, NS1 inh)
Brc1cccc(-c2n[nH]c(-c3ccccc3)n2)c1	Shiga toxin inh 146.0, Cycloheximide cs 64.4 (no result: Pf growth 96h)
COc1ccc(-c2noc(N3CCCC(C(=O)Nc4ccc(F)cc4F)C3)n2)cc1 (centres undefined)	Shiga toxin inh 23.4, Cycloheximide cs 14.2, Pf growth 96h 9.28µM
Cn1cc(-c2cc3n(n2)CCC(=O)N3CCCC(=O)Nc2ccccc2F)c2ccccc21	none (no result: Shiga toxin inh, Cycloheximide cs, NS1 inh, Pf growth 96h, Pf growth 48h)
CCS(=O)(=O)n1nc(-c2ccc(Cl)cc2)nc1SC	Shiga toxin inh 87, Cycloheximide cs 62
Cc1nnc(SCC(=O)NC(C)(C)C)n1NCc1cccc(Br)c1	none
